Compound activity (PubChem BioAssay)
Rows were chosen to be rich in hits. Some 4.4% of all compounds tested hit in one or more screens of this group.
PfHsp90 set2 = inhibits growth of yeast expressing Plasmodium falciparum Hsp90; S. cerevisiae expressing PfHsp90, BacTiter-Glo ATP, 48 h; yeast lacking PDR1 and PDR3 efflux regulators; inhibition, % at 9.4 µM; hit rate 0.32% among 310,000; AID 504621;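 active = every replicate shows inhibition above about 80%, whatever the replicate mean, limit read from the data; inconclusive = mean inhibition reaches the set limit but some replicate falls short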
TIM10 inh = growth inhibitors of TIM10 yeast strain | S. cerevisiae TIM10 strain growth, BacTiter-Glo luminescence, 24 h | inhibition, % at 10 µM | hit rate 1.4% among 330,000;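 active = inhibition of 40% or more at the single tested concentration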;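 note: wild-type TIM10 isogenic control strain grown at permissive 25 °C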
tim23-1 inh = tim23-1 yeast growth inhibition | S. cerevisiae tim23-1 growth, BacTiter-Glo luminescence, 24 h | inhibition, % at 20 µM | hit rate 1.3% among 330,000 | AID 463212;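 active = growth inhibition of the mutant yeast at or above 50%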;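 note: temperature-sensitive mutant grown at 25 °C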
tim10-1 inh = tim10-1 yeast growth inhibition | S. cerevisiae tim10-1 ts strain growth, BacTiter-Glo, 24 h | inhibition, % at 20 µM | hit rate 2.2% among 330,000;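 active = inhibition of at least 40%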;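 note: mutant grown at 25 °C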
Mot1-301 SUMO = blocks SUMOylation pathway, rescuing yeast Mot1-301 growth. growth rescue, % at 18.8 µM. S. cerevisiae Mot1-301 growth rescue, ATP luminescence, 38.5C; percent above DMSO median, 100 means doubled. hit rate 1% among 320,000;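 active = every valid replicate shows activation above 250% relative to neutral control wells; inactive = the rest, any valid replicate at or below 250%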
TIM10 conf = TIM10 yeast growth inhibition, confirmed; shares compounds with TIM10 inh; S. cerevisiae tim10 strain growth, BacTiter-Glo luminescence, 24 h; inhibition, % at 10 µM; hit rate 63% among 4,600;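 active = inhibition of yeast growth at or above a set limit in either of two replicates at 10 µM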; note: this counterscreen used the strain with wild-type TIM10
tim23-1 confirm = confirmation of tim23-1 mutant yeast growth inhibitors. AID 463218. inhibition, % at 20 µM. shares compounds with tim23-1 inh. S. cerevisiae tim23-1 growth, BacTiter-Glo luminescence, 24 h. hit rate 83% among 4,400;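 active = inhibition above about 39% in either of two replicate wells at 20 µM, limit read from the data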;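 note: temperature-sensitive tim23-1 mutant grown at 25 °C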
Large screens that a line does not name were inactive (follow-up assays come after a bar, where shown).

Clc1ccc(C2=NNC(=NCc3ccc4c(c3)OCO4)SC2)cc1	none (no result: TIM10 inh, tim23-1 inh, tim10-1 inh)
c1ccc(-c2ncc(-c3ccn[nH]3)s2)cc1	TIM10 inh 49, tim23-1 inh 56 | TIM10 conf inactive | tim23-1 confirm 68
CCN(CC)C(=O)CSc1nc2ccsc2c(=O)n1CCCC(=O)NCCc1ccc(S(N)(=O)=O)cc1	none
COC(=O)c1cc(OCC(=O)Nc2ccc3c(c2)CCC3)cc(C(=O)OC)c1	none
O=C(CCN1CCc2ccccc2C1)Nc1ccc(F)c(F)c1	none
COc1ccc(-n2cc([N+](=O)[O-])c(=O)c3ccc(Cl)cc32)cc1	none
COc1ccc(NC(=O)CSc2nnnn2C2CCCCC2)cc1	none
O=C(OCC(=O)N1CCCc2ccccc21)c1ccc(S(=O)(=O)C(F)F)cc1	none
O[C@@H]1COC(Nc2ccc(N=Nc3ccccc3)cc2)C[C@@H]1O (stereo partly specified)	none (no result: PfHsp90 set2)
O=c1ccn(Cc2ccccc2)c(SCc2ccccc2)n1	none (no result: TIM10 inh, tim23-1 inh, tim10-1 inh, Mot1-301 SUMO)
COc1ccc(C(=O)Nc2ccccc2)cc1NC(=O)c1cccs1	TIM10 inh 53.9, tim23-1 inh 50.9 | TIM10 conf 45.0 | tim23-1 confirm 74.2
COC(=O)c1sc(NC(=O)c2ccc3c(c2)OCO3)c(C#N)c1C	none (no result: TIM10 inh, tim23-1 inh, tim10-1 inh, Mot1-301 SUMO)
O=C(NCC1CC1(Cl)Cl)Nc1ccc(Cl)c(Cl)c1 (stereo unspecified)	TIM10 inh 48, tim23-1 inh 80 | TIM10 conf 45 | tim23-1 confirm 71
CC1Cc2ccccc2N1C1=NS(=O)(=O)c2ccccc21 (stereo unspecified)	TIM10 inh 42 | TIM10 conf inactive
Cc1ccc(NC(=O)c2ccccc2)cc1C	TIM10 inh 46, tim23-1 inh 59 | TIM10 conf inactive | tim23-1 confirm 64
COc1ccc(CN=C2NN=C(c3ccc(Cl)cc3)CS2)cc1	TIM10 inh 46, tim23-1 inh 65 | TIM10 conf 31 | tim23-1 confirm 68
CCCCn1c(N)c(N(CCOC)C(=O)COC(=O)CCOc2ccc(C)cc2)c(=O)[nH]c1=O	none
Cc1cccc(NC(=O)C2C(c3ccccc3)C2(Cl)Cl)c1 (stereo unspecified)	TIM10 inh 45.7, tim23-1 inh 52.1 (no result: Mot1-301 SUMO) | TIM10 conf 32.5 | tim23-1 confirm 51.1
CCC(=O)N1N=C(c2ccc(C)cc2)CC1c1ccco1 (stereo unspecified)	none
Cc1ccc(S(=O)(=O)N2CCOCC2)cc1C(=O)OCC(=O)Nc1ccc2[nH]c(=O)[nH]c2c1	none (no result: PfHsp90 set2)
Cc1cnc(C(=O)Nc2ccc(C)c(S(=O)(=O)N3CCCCCC3)c2)cn1	none (no result: Mot1-301 SUMO)
O=C1C(=O)c2ccc(-c3ccccc3)cc2-c2ccccc21	TIM10 inh 44, tim23-1 inh 59 (no result: PfHsp90 set2) | TIM10 conf 61 | tim23-1 confirm 56
Cc1nc2ccccc2n1C(=O)c1ccccc1[N+](=O)[O-]	TIM10 inh 50 | TIM10 conf 47 | tim23-1 confirm 40
Cc1ccc(C(=O)COC(=O)c2cn3ccccc3n2)cc1	TIM10 inh 48, tim23-1 inh 57 | TIM10 conf 42 | tim23-1 confirm 69
COc1cccc(C(=O)Nc2ccccc2)c1	TIM10 inh 44.1, tim23-1 inh 50.2 | TIM10 conf inactive | tim23-1 confirm 57.5
CCC1(c2ccccc2)ON(c2c(Br)cccc2Br)C1=O (stereo unspecified)	TIM10 inh 71.2, tim23-1 inh 78.3, Mot1-301 SUMO 717.6 | TIM10 conf 56.0 | tim23-1 confirm inactive
O=C(Oc1cc(=O)oc2c1c(=O)n1c3c(cccc23)CC1)c1ccccc1	TIM10 inh 41, tim23-1 inh 58 | TIM10 conf inactive | tim23-1 confirm 66
N/C(=N\OC(=O)c1ccc(Cl)c([N+](=O)[O-])c1)c1ccccc1	TIM10 inh 71.9, tim23-1 inh 81.4 | TIM10 conf 72.2 | tim23-1 confirm 78.3
O=C(CSc1nnnn1-c1ccccc1)NCC1(N2CCOCC2)CCCCC1	none
O=C(Nc1ccc2c(c1)ncn2C1CCCCC1)c1ccco1	TIM10 inh 66, tim23-1 inh 51 (no result: PfHsp90 set2) | TIM10 conf 53 | tim23-1 confirm 77
COc1cccc(NC(=O)c2cccs2)c1	TIM10 inh 66.4, tim23-1 inh 50.7 (no result: PfHsp90 set2) | TIM10 conf 55.6 | tim23-1 confirm 75.1
Cc1csc(=NC(=O)c2ccccc2)n1C	TIM10 inh 44, tim23-1 inh 55 (no result: PfHsp90 set2) | TIM10 conf 38 | tim23-1 confirm 54
CCOC(=O)c1c(N)sc(C(=O)Nc2ccccc2)c1C	TIM10 inh 41.3, tim23-1 inh 55.4 | TIM10 conf inactive | tim23-1 confirm 68.0
O=C(Nc1ccc2c(c1)OCCO2)c1cccs1	TIM10 inh 45, tim23-1 inh 56 | TIM10 conf 50 | tim23-1 confirm 65
O=C(NC(=S)Nc1ccccc1O)c1ccc(-c2ccc(Cl)cc2)o1	none
NNC(=O)c1nc(Cl)c(Cl)c(N)c1Cl	none
COc1ccc(-c2nnc(Sc3nc4ccccc4o3)c3ccccc23)cc1	TIM10 inh 42, tim23-1 inh 52 | TIM10 conf 36 | tim23-1 confirm 42
Cc1ccc(Nc2ncccc2C(N)=O)cc1[N+](=O)[O-]	TIM10 inh 43, tim23-1 inh 56 | TIM10 conf 40 | tim23-1 confirm 69
CC(=O)Nc1ccc2nc(-c3cccn3C)[nH]c2c1	none
CC(=O)c1sc(N/N=C\c2ccc(Br)cc2)nc1C	none
CCOC(=O)c1c(C=O)c2ccccc2n1CC	none
Oc1ccc(/C=C/c2ccc3ccccc3n2)cc1	TIM10 inh 44, tim23-1 inh 75 | TIM10 conf 47 | tim23-1 confirm 55
CC1CCCC(C)N1C(=O)c1ccc(S(=O)(=O)NCc2ccco2)cc1 (stereo unspecified)	none
COCCNC(=O)CN(c1ccc(F)cc1)S(=O)(=O)c1ccc2c(c1)OCCO2	none
COc1ccc(C/C(N)=N/OC(=O)C(c2ccccc2)c2ccccc2)cc1OC	none
Cc1ccc(C(=O)N/C(=C\c2sccc2C)C(=O)NCc2ccncc2)cc1	none
Oc1c(CN2CCc3ccccc3C2)cc(Cl)c2cccnc12	PfHsp90 set2 102.4, TIM10 inh 43.2, tim23-1 inh 56.2 | TIM10 conf 41.0 | tim23-1 confirm 54.5
COc1ccc(-c2nnc(OC)c3ccccc23)cc1	none
COc1cc(/C=C2\CCC/C(=C\c3ccc(O)c(OC)c3)C2=O)ccc1O	TIM10 inh 41.0, tim23-1 inh 82.2 | TIM10 conf 38.9 | tim23-1 confirm 51.8
